The values that follow come from PubChem BioAssay (NCI).

What all share (experiment): NCI-60 one-dose screen, 48 h (100 = growth as untreated, 0 = no growth, -100 = all killed)
The subject of one assay is DU-145 prostate. The conditions noted are these: 10 µM unless noted.
The test system of a further assay is K-562 leukemia. The following applies: 10 µM unless noted.
The next assay has as its system MALME-3M melanoma. The following applies: 10 µM unless noted.
The next assay concerns MDA-MB-231 breast. The following applies: 10 µM unless noted.
Another assay has as its system RXF 393 renal. The following applies: 10 µM unless noted.
Another assay has as its system SF-268 CNS. The conditions noted are these: 10 µM unless noted.
The test system of a further assay is SF-295 CNS. The following applies: 10 µM unless noted.
In a further assay the test system is SF-539 CNS. The following applies: 10 µM unless noted.
Another assay deals with UACC-257 melanoma. The following applies: 10 µM.
Another assay concerns M14 melanoma. The following applies: 10 µM unless noted.

The panel holds about 83,000 compounds, 20% with a hit somewhere; the sample as a whole holds those more often.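 Interpretation: 100, growth as untreated; towards 0, rising growth inhibition; 0, no net growth; 0 to -100, cell death. Compounds scoring below 10 were considered active.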 Values without a mark were called inactive. Activity calls are given as the source filed them.

As for `COc1cccc(/C=C2\SC(N3CCN(c4ccccn4)CC3)=NC2=O)c1`, the growth in the assay with DU-145 prostate is 101%; in the assay on K-562 leukemia it was 82.2%; in the assay on MALME-3M melanoma it was 96.8%; with MDA-MB-231 breast, 99.2%; with RXF 393 renal it was 113%; in the assay with SF-268 CNS, 102%. For the same molecule, the growth with SF-295 CNS is 98.6%; with SF-539 CNS it was 110%; with UACC-257 melanoma, 101%; in the assay on M14 melanoma, 103%.
For `COc1ccccc1CNCCCN1C(=O)c2ccc3c4c(ccc(c24)C1=O)C(=O)N(CCCNCCCCNCCCCN)C3=O`, the growth in the assay on DU-145 prostate is 9.88% (active); in the assay with K-562 leukemia, 7.51% (active); with MALME-3M melanoma, -83.9% (active); in the assay with MDA-MB-231 breast it was 8.05% (active); with RXF 393 renal, 22.6%; in the assay on SF-268 CNS it was 4.92% (active). In addition, the growth was 2.29% (active) with SF-295 CNS, 11% in the assay on SF-539 CNS, -56.2% (active) with UACC-257 melanoma and -5.69% (active) in the assay on M14 melanoma.
Turning to `Cc1cc2c(c(=O)o1)C(c1ccc(OC(=O)N3CCOCC3)cc1)C(C#N)=C(N)O2` (centres undefined), the growth in the assay with DU-145 prostate was 112%; with K-562 leukemia, 98.6%; in the assay on MALME-3M melanoma, 126%; in the assay on MDA-MB-231 breast, 116%; in the assay on RXF 393 renal it was 114%; in the assay on SF-268 CNS it was 114%. Besides, the growth is 100% in the assay with SF-295 CNS, 96.5% in the assay with SF-539 CNS, 98.2% in the assay with UACC-257 melanoma and 110% in the assay on M14 melanoma.
Turning to `Cc1sc(N=Nc2ccc(N(C)C)cc2)[n+]([O-])c1C`, the growth in the assay on DU-145 prostate is 102%; with K-562 leukemia it was 121%; in the assay with MALME-3M melanoma, 91.2%; in the assay with MDA-MB-231 breast, 96.2%; in the assay with RXF 393 renal it was 79.7%; in the assay with SF-268 CNS, 95.7%. Also, the growth with SF-295 CNS is 106%; in the assay with SF-539 CNS it was 100%; in the assay on UACC-257 melanoma, 105%; in the assay on M14 melanoma, 99.8%.
As for `Cc1nn(-c2ccc(Cl)cc2)c(=O)n1CCOc1ccccc1Cl`, the growth with DU-145 prostate was 110%; in the assay with K-562 leukemia, 96.8%; with MALME-3M melanoma, 103%; in the assay on MDA-MB-231 breast, 89.6%; with RXF 393 renal, 115%; with SF-268 CNS, 106%. For the same molecule, the growth with SF-295 CNS is 72.3%; in the assay with SF-539 CNS, 108%; in the assay with UACC-257 melanoma, 105%; in the assay with M14 melanoma, 98.8%.
For the molecule `COc1ccc(OC)c(C(=O)c2oc3ccc(Br)cc3c2N)c1`, the growth is 16.3% in the assay on DU-145 prostate; 8.24% (active) with K-562 leukemia; 35.2% with MALME-3M melanoma; 29.8% with MDA-MB-231 breast; -30.1% (active) with RXF 393 renal; 47.3% in the assay with SF-268 CNS. The growth in the assay on SF-295 CNS is -35.1% (active); in the assay with SF-539 CNS, -44.4% (active); in the assay on UACC-257 melanoma, 49.9%; with M14 melanoma, 27.3%.
Take `COc1ccc(-c2nc3sccn3c2-c2ccnc(NCCNS(=O)(=O)c3ccc(C(F)(F)F)cc3)n2)cc1`: the growth in the assay on DU-145 prostate is 15.8%; in the assay with K-562 leukemia it was 6.19% (active); with MALME-3M melanoma it was 8.25% (active); in the assay on MDA-MB-231 breast it was 16%; in the assay with RXF 393 renal it was 18.5%; with SF-268 CNS, 0.178% (active). Moreover, the growth with SF-295 CNS is -28.5% (active); in the assay with SF-539 CNS, 0.637% (active); with UACC-257 melanoma, 13.3%; with M14 melanoma, 10.1%.
With `Cc1cc(-c2ccccc2)c(C)n1Cc1ccc(Cl)cc1`, the growth in the assay on DU-145 prostate was 86.6%; with K-562 leukemia, 13%; with MALME-3M melanoma, 59.4%; with MDA-MB-231 breast it was 67%; in the assay on RXF 393 renal it was 61.4%; in the assay on SF-268 CNS, 58.5%. Also, the growth with SF-295 CNS is 39.7%; in the assay with SF-539 CNS it was 39.4%; in the assay with UACC-257 melanoma, 48.4%; in the assay with M14 melanoma, 17.7%.
In the case of `NS(=O)(=O)c1ccc(CN2C(=O)c3cccc4cccc(c34)C2=O)cc1`, the growth in the assay on DU-145 prostate was 105%; in the assay on K-562 leukemia, 96%; in the assay on MALME-3M melanoma it was 112%; in the assay on MDA-MB-231 breast, 94.3%; in the assay with RXF 393 renal, 97.6%; with SF-268 CNS, 92.4%. Besides, the growth in the assay with SF-295 CNS was 110%; in the assay with SF-539 CNS, 88.8%; in the assay on UACC-257 melanoma, 103%; in the assay on M14 melanoma it was 105%.
As for `N=C(N)c1ccc(-c2ccc(-c3ccc(Cl)cc3)o2)nc1`, the growth in the assay with DU-145 prostate was -98.4% (active); in the assay with K-562 leukemia it was 112%; in the assay with MALME-3M melanoma, -66.4% (active); in the assay on MDA-MB-231 breast it was -90% (active); in the assay with RXF 393 renal it was -98.1% (active); in the assay on SF-268 CNS, -95.6% (active). In addition, the growth in the assay on SF-295 CNS was -85.4% (active); in the assay on SF-539 CNS, -92.4% (active); with UACC-257 melanoma, -89% (active); in the assay with M14 melanoma, -88.3% (active).
On to `O=S(=O)(NCCNc1cc(-c2cn(-c3ccccc3)nc2-c2ccccc2)ccn1)c1cccc2ccccc12`, for which the growth was 68.9% in the assay with DU-145 prostate; 20.7% with K-562 leukemia; 60.7% in the assay on MALME-3M melanoma; 40% in the assay with MDA-MB-231 breast; 55.3% in the assay with RXF 393 renal; 55% with SF-268 CNS. Moreover, the growth is 35.9% in the assay with SF-295 CNS, 56.9% in the assay with SF-539 CNS and 42.9% with M14 melanoma.
Turning to `CC/C(=C(\c1ccc(O)cc1)c1ccc(OCCN(C)CCN(C)C(=O)CCC(=O)c2c(C)[nH]c(/C=C3\N=C(c4ccc[nH]4)C=C3OC)c2C)cc1)c1ccccc1`, the growth in the assay on DU-145 prostate was 46.9%; in the assay with K-562 leukemia, 5.83% (active); in the assay with MALME-3M melanoma, 55.4%; in the assay with MDA-MB-231 breast it was 9.16% (active); with RXF 393 renal, 66.1%; with SF-268 CNS it was 69.8%. Moreover, the growth in the assay on SF-295 CNS was 95.9%; in the assay on SF-539 CNS, 63.2%; in the assay on UACC-257 melanoma, 104%; in the assay with M14 melanoma, 20.7%.
Consider `COc1cc2c(cc1OC)C1(C)N(CC2)C(=O)OC1(C)C` (centres undefined), for which the growth with DU-145 prostate was 112%; in the assay on K-562 leukemia, -78.1% (active); in the assay with MALME-3M melanoma, 122%; in the assay with MDA-MB-231 breast, 115%; in the assay with RXF 393 renal, 99%; in the assay on SF-268 CNS, 103%. In addition, the growth in the assay on SF-295 CNS was 103%; in the assay on SF-539 CNS, 106%; with UACC-257 melanoma, 95.6%; in the assay with M14 melanoma it was 101%.
In the case of `NC(CC(N)C(=O)O)C(=O)O` (centres undefined), the growth was 115% in the assay on DU-145 prostate; 91.8% in the assay on K-562 leukemia; 104% in the assay on MALME-3M melanoma; 103% in the assay on MDA-MB-231 breast; 89.6% in the assay with RXF 393 renal; 109% in the assay with SF-268 CNS. For the same molecule, the growth with SF-295 CNS was 101%; with SF-539 CNS, 97.9%; with UACC-257 melanoma, 95.2%; in the assay on M14 melanoma, 104%.
